Drawing on PubChem BioAssay (EPA / NIEHS), this text covers outcome and AC50 for 13 molecules.

Read-out in one experiment: CD69, CD69 (gene 969)
The experiment in a line: BSK_IMphg_CD69: BioMAP Diversity Plus: IMphg Assay for CD69 Biomarker Activity (AID 2284257). The following applies: primary human endothelial cells with macrophages. The method, boiled down: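 Readout is ELISA for CD69 in primary human venular endothelial cell/macrophage co-culture, taken at 24 h post-dosing. SRB staining of parallel cultures gauged overt cytotoxicity; signal increase versus DMSO defined activity.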

Read-out in experiment [1]: Eotaxin 3, CCL26 (gene 10344)
Description: BSK_BF4T_Eotaxin3: BioMAP Diversity Plus: BF4T Assay for Eotaxin 3 Biomarker Activity (AID 2284258). The following applies: primary human bronchial epithelial cells with fibroblasts. A digest of the protocol: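 ELISA measurement of Eotaxin-3 after 24 h chemical exposure in a bronchial epithelial/dermal fibroblast co-culture, with DMSO as baseline. Parallel SRB staining (0.1% SRB after 10% TCA fixation, 560 nm) flagged overt cytotoxicity.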

Read-out in experiment [2]: Monocyte Chemoattractant Protein-1 (MCP1), CCL2 (gene 6347)
The experiment in a line: BSK_BF4T_MCP1: BioMAP Diversity Plus: BF4T Assay for Monocyte Chemoattractant Protein-1 (MCP1) Biomarker Activity (AID 2284259). The following applies: primary human bronchial epithelial cells with fibroblasts. The method, boiled down:
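MCP-1 ELISA readout taken 24 h after dosing in the BF4T system (bronchial epithelial cells plus dermal fibroblasts). Parallel SRB total-protein staining flagged cytotoxicity; DMSO served as baseline, positive fitting direction.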

Read-out in experiment [3]: Intercellular Adhesion Molecule 1 (ICAM1), ICAM1 (gene 3383)
The experiment in a line: BSK_BF4T_ICAM1: BioMAP Diversity Plus: BF4T Assay for Intercellular Adhesion Molecule 1 (ICAM1) Biomarker Activity (AID 2284260). The following applies: primary human bronchial epithelial cells with fibroblasts. The method, boiled down:
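ICAM-1 levels measured by ELISA after 24 h chemical treatment of bronchial epithelial cell/dermal fibroblast co-cultures, read against DMSO baseline. Overt cytotoxicity checked in parallel cultures by sulforhodamine B staining.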

Read-out in experiment [4]: Interleukin-8 (IL8), CXCL8 (gene 3576)
The experiment in a line: BSK_MyoF_IL8: BioMAP Diversity Plus: MyoF Assay for Interleukin-8 (IL8) Biomarker Activity (AID 2284261). The following applies: primary human lung fibroblasts. A digest of the protocol:
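Lung fibroblasts (human primary) → chemical exposure → 24 h → IL-8 measured by ELISA. Signal increase scored versus DMSO control.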

Read-out in a further experiment: CD90, THY1 (gene 7070)
Description: BSK_BF4T_CD90: BioMAP Diversity Plus: BF4T Assay for CD90 Biomarker Activity (AID 2284262). The following applies: primary human bronchial epithelial cells with fibroblasts. The method, boiled down:
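CD90 levels by ELISA after 24 h treatment of human bronchial epithelial cell/dermal fibroblast cultures, analysed versus DMSO. Overt cytotoxicity checked in parallel cultures by sulforhodamine B staining.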

Read-out in experiment [5]: Interleukin-8 (IL8), CXCL8 (gene 3576)
Description: BSK_BF4T_IL8: BioMAP Diversity Plus: BF4T Assay for Interleukin-8 (IL8) Biomarker Activity (AID 2284263). The following applies: primary human bronchial epithelial cells with fibroblasts. The method, boiled down:
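Human bronchial epithelial cells with dermal fibroblasts co-culture; IL-8 measured by ELISA 24 hours after dosing, fitted vs DMSO. Cytotoxicity tracked in parallel cultures by SRB total-protein staining.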

Read-out in experiment [6]: Interleukin-1 alpha (IL1a), IL1A (gene 3552)
Description: BSK_BF4T_IL1a: BioMAP Diversity Plus: BF4T Assay for Interleukin-1 alpha (IL1a) Biomarker Activity (AID 2284264). The following applies: primary human bronchial epithelial cells with fibroblasts. The method, boiled down: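 ELISA read-out of IL-1α from bronchial epithelial cell/dermal fibroblast co-cultures 24 h after compound addition. Increases scored against DMSO negative control. Cytotoxicity monitored by sulforhodamine B staining of parallel cultures.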

Read-out in another experiment: KRT18 (gene 3875)
The experiment in a line: BSK_BF4T_Keratin818: BioMAP Diversity Plus: BF4T Assay for Keratin 818 Biomarker Activity (AID 2284266). The following applies: primary human bronchial epithelial cells with fibroblasts. The method, boiled down: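 Keratin 8/18 levels quantified by ELISA after 24 h chemical treatment of bronchial epithelial cell/dermal fibroblast co-cultures, fitted in positive direction relative to DMSO. Parallel SRB staining tracks overt cytotoxicity.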

Experiment [7] is described as follows: BSK_MyoF_SRB: Viability Assessment in the BioMAP Diversity Plus: MyoF Assay (AID 2284267).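 Note: total protein by SRB absorbance in parallel cultures as cytotoxicity measure.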 The following applies: primary human lung fibroblasts. The method, boiled down: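 In this viability endpoint, fibroblasts from human lung are treated for 24 h, TCA-fixed, SRB-stained (0.1%) and read at 560 nm. Gain of signal relative to DMSO defines activity.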

Molecules are shown by their SMILES. Several values for one entry are separate records, joined by “and”; a condition that tells them apart may be missing. Identical values can stand only once. Activity calls are given as the source filed them. Rule for the calls: active = hit-call score of the fitted dose curve at least 0.9, where 1 is the maximum; inactive = score below 0.9.

For orientation: AC50 means the midpoint of the concentration-response curve, whichever way the signal moves. Consider `FC(F)(F)C(F)(F)C(F)(F)C(F)(F)C(F)(F)C(F)(F)I`, for which the outcome with CD69, CD69 (gene 969) is “inactive”; in experiment [1] it was “inactive”; in experiment [2], “inactive”; in experiment [3], “inactive”; in experiment [4] it was “inactive”; in the experiment with CD90, THY1 (gene 7070), “inactive”. The result (in [5]; in [6]; in the experiment with KRT18 (gene 3875)) was inactive. For the same molecule, the AC50 in [7] is 25.6 µM (active) and 26.5 µM (active).

Take `OC(O)(C(F)C(O)(O)C(F)(F)F)C(F)(F)F`: the outcome with CD69, CD69 (gene 969) was “inactive”; in experiment [1], “inactive”; in experiment [2], “inactive”; in experiment [3], “inactive”; in [4] it was “inactive”; with CD90, THY1 (gene 7070), “inactive”. Besides, the result (in experiment [5]; in experiment [6]; in the experiment with KRT18 (gene 3875); in experiment [7]) was inactive.

Consider `S=P(N1CC1)(N1CC1)N1CC1`, for which the result in experiment [4] and in experiment [7] was inactive.

In the case of `O=S(=O)(O)CCC(F)(F)C(F)(F)C(F)(F)C(F)(F)C(F)(F)C(F)(F)F`, the outcome with CD69, CD69 (gene 969) is “inactive”; in experiment [1], “inactive”; in experiment [2], “inactive”; in [3], “inactive”; in experiment [4], “inactive”; in the experiment with CD90, THY1 (gene 7070), “inactive”. Further, the outcome (in experiment [5]; in experiment [6]; with KRT18 (gene 3875); in experiment [7]) was inactive.

For `OCc1c[nH]c2ccccc12`, the outcome in experiment [4] and in experiment [7] was inactive.

As for `FC(F)(F)COC(OCC(F)(F)F)OCC(F)(F)F`, the outcome with CD69, CD69 (gene 969) is “inactive”; in experiment [1], “inactive”; in experiment [2] it was “inactive”; in [3], “inactive”; in experiment [4] it was “inactive”; in the experiment with CD90, THY1 (gene 7070), “inactive”. For the same molecule, the result (in experiment [5]; in experiment [6]; in the experiment with KRT18 (gene 3875); in [7]) was inactive.

In the case of `OCCC(F)(F)C(F)(F)C(F)(F)C(F)(F)F`, the outcome is “inactive” with CD69, CD69 (gene 969); “inactive” in [1]; “inactive” in experiment [2]; “inactive” in experiment [3]; “inactive” in experiment [4]; “inactive” in the experiment with CD90, THY1 (gene 7070). Also, the result (in experiment [5]; in experiment [6]; in the experiment with KRT18 (gene 3875); in [7]) was inactive.

Take `NCC(F)(F)C(F)(F)C(F)(F)C(F)(F)F`: the outcome in the experiment with CD69, CD69 (gene 969) is “inactive”; in [1], “inactive”; in experiment [2], “inactive”; in experiment [3], “inactive”; in [4], “inactive”; with CD90, THY1 (gene 7070), “inactive”. For the same molecule, the outcome (in experiment [5]; in experiment [6]; with KRT18 (gene 3875); in [7]) was inactive.

In the case of `FC(F)=C(F)C(F)(F)C(F)(F)C(F)(F)C(F)(F)C(F)(F)C(F)(F)F`, the outcome in the experiment with CD69, CD69 (gene 969) is “inactive”; in [1] it was “inactive”; in experiment [2], “inactive”; in experiment [3], “inactive”; in experiment [4], “inactive”; with CD90, THY1 (gene 7070), “inactive”. Besides, the outcome (in experiment [5]; in [6]; with KRT18 (gene 3875); in experiment [7]) was inactive.

With `O=C(Cl)C(F)(F)C(F)(F)C(F)(F)C(=O)Cl`, the outcome in the experiment with CD69, CD69 (gene 969) was “inactive”; in experiment [1], “inactive”; in experiment [2], “inactive”; in experiment [3], “inactive”; in experiment [4], “inactive”; with CD90, THY1 (gene 7070), “inactive”. The result (in [5]; in experiment [6]; with KRT18 (gene 3875); in experiment [7]) was inactive.

Turning to `FC(F)C(F)(F)COCC1CO1` (stereo unspecified), the outcome was “inactive” with CD69, CD69 (gene 969); “inactive” in experiment [1]; “inactive” in experiment [2]; “inactive” in experiment [3]; “inactive” in [4]; “inactive” with CD90, THY1 (gene 7070). Moreover, the result (in experiment [5]; in experiment [6]; in the experiment with KRT18 (gene 3875); in [7]) was inactive.

For the molecule `Cc1cccc(O)c1C`, the outcome in experiment [4] and in experiment [7] was inactive.

Regarding `C[Si](C)(C)C(F)(F)C(F)(F)C(F)(F)F`, the outcome in the experiment with CD69, CD69 (gene 969) is “inactive”; in experiment [1], “inactive”; in [2], “inactive”; in experiment [3], “inactive”; in experiment [4], “inactive”; in the experiment with CD90, THY1 (gene 7070) it was “inactive”. For the same molecule, the result (in experiment [5]; in experiment [6]; with KRT18 (gene 3875); in experiment [7]) was inactive.
